Source: PubChem BioAssay (National Center for Advancing Translational Sciences (NCATS))
An excerpt weighted towards active compounds, which were near 3.3% of everything screened.
PLK1 PBD block: PLK1 (human) polo-box domain binding inhibition. P53350. Plk1 PBD binding of FITC phosphopeptide, fluorescence polarization. Potency, µM, for inactives: max response, negative = inhibition, usual class: inhibitors. actives 2.8% (n = 360,000). AID 720504; also: potency is read from the fitted curve at half-maximal effect; series mostly up to about 57 µM; nearly all actives have a fitted effect of over 65% in size
USP1 inh: USP1/UAF1 (human) deubiquitinase inhibition | actives 0.23% (n = 390,000) | recombinant USP1/UAF1, Ub-Rhodamine cleavage fluorescence | Potency, µM (highest dose often 57.1 µM), for inactives: at the highest dose activity change, negative = inhibition, actives largely listed as inhibitors | O94782; also: potency is read from the fitted curve at half-maximal effect; nearly all actives have a fitted effect of over 60% in size
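1 nM enzyme complex + cpd, 15 min RT; start with Ub-Rho 150nM final; kinetic fluorescence ex 480/em 540, 6 reads q60 s. Buffer 50mM HEPES pH 7.8, 0.5mM EDTA, 0.1 mg/ml BSA, 1mM TCEP, 0.01% Tween-20.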
WRN helicase inh: WRN helicase (human) inhibition | WRN helicase unwinding, fluorescent forked duplex, kinetic | Potency, µM (top dose mostly 114 µM), inactives show top-dose activity change, negative = inhibition, hits mostly inhibitors | actives 0.46% (n = 360,000); also: potency is read from the fitted curve at half-maximal effect; nearly all actives have a fitted effect of over 55% in size
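WRN at 20 nM final was preincubated with compound for 15 min at room temperature; reaction started with 100 nM forked duplex oligonucleotide carrying fluorophore and quencher plus 2 mM ATP (final). Unwinding followed kinetically by red fluorescence (ex 525/em 598 nm).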
PI5P4K alpha inh: blocks human PI5P4K alpha kinase activity; max response, %; actives 1.2% (n = 330,000); AID 652105; PI5P4Kalpha enzyme, ADP-Glo luminescence, 60 min; active compounds read low; active = max response of -50% or lower; inconclusive = between -30% and -50%; inactive = -30% or higher; also: value at the top dose of about 77 µM
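qHTS, 1536-well: enzyme/substrate mix, compound by pin tool, 5 microM ATP final; RT 60 min; ADP-Glo reagents 1 (45 min) then 2 (30 min); luminescence.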
USP2a block: inhibitors of human ubiquitin-specific protease USP2a; USP2 core, Ub-CHOP2 coupled fluorogenic reporter, 485/531; Potency, µM (top dose mostly 38.3 µM), inactives show top-dose activity change, negative = inhibition, usual class: inhibitors; actives 0.01% (n = 330,000);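 also: potency is read from the fitted curve at half-maximal effect; plate controls were DMSO wells for no effect and full inhibition by NEM control for full effect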
Target sequence (O75604 whole entry, looked up): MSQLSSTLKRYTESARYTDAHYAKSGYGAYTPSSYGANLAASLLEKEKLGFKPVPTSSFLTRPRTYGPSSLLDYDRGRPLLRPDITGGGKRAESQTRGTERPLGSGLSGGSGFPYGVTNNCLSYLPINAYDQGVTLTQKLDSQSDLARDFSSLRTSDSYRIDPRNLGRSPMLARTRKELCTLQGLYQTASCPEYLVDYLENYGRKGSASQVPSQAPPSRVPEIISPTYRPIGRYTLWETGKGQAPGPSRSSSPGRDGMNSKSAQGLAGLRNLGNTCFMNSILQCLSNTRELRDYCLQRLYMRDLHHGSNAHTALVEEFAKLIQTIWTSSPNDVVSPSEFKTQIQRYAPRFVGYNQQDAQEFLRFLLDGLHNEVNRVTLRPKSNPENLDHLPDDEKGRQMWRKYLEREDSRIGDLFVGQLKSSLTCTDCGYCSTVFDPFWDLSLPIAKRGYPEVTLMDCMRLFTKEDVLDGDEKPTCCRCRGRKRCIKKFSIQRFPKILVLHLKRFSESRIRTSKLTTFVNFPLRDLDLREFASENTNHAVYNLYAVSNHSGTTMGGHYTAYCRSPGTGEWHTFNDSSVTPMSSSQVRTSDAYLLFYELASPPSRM
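Deubiquitinase activity read as fluorescence (485/531 nm) after Ub-CHOP2 cleavage activates the enterokinase reporter on its substrate; USP2 core 10nM, Ub-CHOP2 and substrate 25nM each, 30min compound preincubation then 60min RT; data normalized to NEM, curves fitted.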
TbPYK inh: Trypanosoma brucei pyruvate kinase inhibition, cherry-pick confirmation; shares compounds with PLK1 PBD block; recombinant TbPYK, Kinase-Glo ATP luminescence; Potency, µM (top dose mostly 76.9 µM), inactives show at the top dose activity change, negative = inhibition, usual class: inhibitors; actives 67% (n = 890); also: potency is read from the fitted curve at half-maximal effect; nearly all actives have a fitted effect of over 70% in size
TbPYK orthogonal: TbPYK inhibition, orthogonal confirmation; shares compounds with PLK1 PBD block; recombinant TbPYK, ADP-Glo luminescence, 60 min; Potency, µM (series often up to 76.9 µM), without a hit: at the top dose activity change, negative = inhibition, usual class: inhibitors; actives 62% (n = 890); also: potency is read from the fitted curve at half-maximal effect; nearly all actives have a fitted effect of over 75% in size
An asterisk follows results filed as active; ? = inconclusive; . = not tested or not shown; [ ] = another dose, or the depositor's remark. Unless noted, calls follow the shape of the dose curve; as a rule, active = well fitted curve in the direction sought with a large enough effect; inconclusive = small, poorly fitted or top-dose-only effect, or another doubt; inactive = no such curve, though single readings can be large; an effect the other way counts as inactive or inconclusive. Unless noted, % is scaled to controls: 0 for no effect and ±100 for the full control effect.

SMILES	PLK1 PBD block	USP1 inh	WRN helicase inh	PI5P4K alpha inh	USP2a block	TbPYK inh	TbPYK orthogonal
COc1cc2c(cc1OC)C(=O)C(Br)CC2 (stereo unspecified)	0.95µM*	14µM*	50µM*	-51*	.	10µM*	5.6µM*
Cc1ccccc1CNC(=O)CCCn1c(=O)c2cccn2c2ccccc21	.	-8%	.	.	.	.	.
O=C(CN1CCN(c2ccc(O)cc2)CC1)Nc1cc(S(=O)(=O)N2CCCC2)ccc1Cl	-11%	-5%	6%[11.6 µM]	-3	-7%	20µM*	32µM*
Cc1nn2c(C)c(C(=O)NCC(C)c3ccccc3)cnc2c1-c1ccccc1 (stereo unspecified)	.	-21%	.	.	.	.	.
COc1ccc(N2C3=C(CC4=C2CCCC4=O)C(=O)CCC3)cc1	21µM*	-14%	-6%[57.1 µM]	?	4%	-7%	-23%
CCN(CC)Cc1cc(O)c(CN(CC)CC)cc1O	4.2µM*	?	50µM*	-11	3%	-99%	10µM*
CCOC(=O)c1ccc(N=c2ssnc2Cl)cc1	2.1µM*	-4%	22µM*	-79*	3%	16µM*	16µM*
CC1(C)CC(=O)C2=C(C1)OC1=C(C(=O)CC(C)(C)C1)C2c1ccc(O)cc1O	3.5µM*	-7%	?	.	2%	28µM*	?
N#Cc1c(-c2ccncc2)c2c([nH]c1=O)-c1ccccc1OC2	.	.	.	.	0%	.	.
Cc1ccc(-n2c(N)c(C(=O)N3CCN(C)CC3)sc2=S)cc1	3µM*	-16%	-20%	.	-2%	0.63µM*	4.5µM*
O=C(NCCc1ccccc1)c1ccc2c(c1)N(Cc1ccccc1)C(=O)c1ccccc1S2=O (stereo unspecified)	.	-19%	.	.	.	.	.
O=C(Nc1ccc(Cl)cc1)C(Cl)C(=O)c1ccccc1 (stereo unspecified)	0.6µM*	?	-17%	-6	2%	7.9µM*	14µM*
CC(C)(C)OC(=O)N1O[C@H]2CC1[C@@H]1[C@@H]2N=NN1CCc1ccncc1	-5%	-21%	-1%	-4	0%	7.9µM*	14µM*
N/C(=N/OC(=O)c1ccccc1Cl)c1nonc1N	-4%	-5%	-5%	-24	3%	25µM*	6%
O=C(O)c1ccc2c(c1)C(=O)N(Cc1ccc3c(c1)OCO3)C2=O	-4%	-12%	-3%	1	2%	.	.
CC(C)n1c(=O)[nH][nH]c1=S	11µM*	3%	56µM*	-103*	3%	1µM*	2.5µM*
COc1cccc(C(=O)Nc2sc3c(c2C(=O)O)CCCC3)c1	-20%	-18%	-24%	-23	-1%	.	.
CCOC(=O)c1sc(NC(=O)c2cccnc2)c(C#N)c1C	-6%	7%	0%	10	3%	.	.
Fc1ccccc1N1CCN(c2ncnc3onc(-c4cccc(Cl)c4)c23)CC1	.	-20%	.	.	.	.	.
COc1ccccc1CNC(=O)c1cc(S(=O)(=O)N2CCCCCC2)cn1C	.	-21%	.	.	.	.	.
O=C(O)c1ccc(Oc2nc3ccccc3s2)cc1	-3%	-18%	0%	0	.	.	.
Cc1ccc(CSc2nnc(-c3ccc4c(c3)OCO4)o2)cc1	-2%	-8%	-5%	19	3%	.	.
Cc1cccc(N2CCN(S(=O)(=O)c3ccc4c(c3)C(C(C)C)C(=O)N4)CC2)c1C (stereo unspecified)	.	-21%	.	.	.	.	.
CC1(C)CC(=O)C=C(NNC(=O)c2ccccc2)C1	-9%	-8%	5%	1	3%	.	.
Cc1ccc(-c2cc(C(=O)N3CC(C)CC(C)C3)c3ccccc3n2)o1 (stereo unspecified)	24µM*	-7%	50µM*	?	-1%	25µM*	35µM*
CC(C)CC1CC(=O)OC1(C)C(=O)CSc1nc2ccccc2s1 (stereo unspecified)	19µM*	-7%	-15%	-20	-2%	?	?
Cc1ccc(NC(=O)Nc2nnc(SCC(=O)N(C(C)C)C(C)C)s2)cc1	.	12%	.	.	.	.	.
